Screens as filed in PubChem BioAssay.
LYPLA1 inh: counter-screen for PME1 inhibitors: inhibitors of human LYPLA1; O75608; recombinant LYPLA1, FP-Rh probe fluorescence polarization; inhibition, % at 5.9 µM; hit rate 0.16% among 320,000; AID 2174;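 active = inhibition above the mean of all tested compounds plus 3 SD, set per campaign, cut at about 14% in these data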;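 also: inhibitors block serine hydrolase probe labeling of LYPLA1 so polarization falls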
Target sequence (O75608 whole entry, looked up): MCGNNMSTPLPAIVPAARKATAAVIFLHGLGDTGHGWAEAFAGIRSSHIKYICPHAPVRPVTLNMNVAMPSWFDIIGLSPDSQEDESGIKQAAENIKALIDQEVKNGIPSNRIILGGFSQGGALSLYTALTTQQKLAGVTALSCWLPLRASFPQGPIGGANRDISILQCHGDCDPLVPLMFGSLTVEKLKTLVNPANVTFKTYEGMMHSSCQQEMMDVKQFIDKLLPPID
LYPLA2 inh: LYPLA2 (human) inhibition in PME1 counter-screen | inhibition, % at 5.9 µM | hit rate 0.38% among 320,000 | recombinant LYPLA2, FP-Rh probe fluorescence polarization;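 active = inhibition above the screen-wide mean plus 3 SD, limit set per campaign, cut at about 26% in these data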
GSTO1 inh: GSTO1 inhibition, counter-screen for RBBP9 inhibitors. inhibition, % at 5.96 µM. P78417. hit rate 1.1% among 300,000. recombinant GSTO1, activity-based probe fluorescence polarization;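 active = inhibition above the campaign mean inhibition plus 3 SD, cut at about 35% in these data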
Fam108B inh: counter-screen for RBBP9 inhibitors: inhibitors of mouse Fam108B; recombinant Fam108B, FP-Rh probe fluorescence polarization; inhibition, % at 9.51 µM; hit rate 0.33% among 300,000; AID 1947;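 active = inhibition above the screen mean inhibition plus 3 SD, computed separately per campaign, cut at about 18% in these data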;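 also: inhibitors lower polarization as less probe binds the enzyme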
PME-1 inh: blocks human protein phosphatase methylesterase 1. Q9Y570. recombinant PME-1, FP-Rh probe fluorescence polarization. inhibition, % at 5.9 µM. hit rate 0.53% among 320,000. AID 2130;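 active = inhibition above the campaign mean of all compounds plus 3 SD, cut at about 26% in these data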;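 also: competitive labeling of PME-1 active site by serine hydrolase directed probe; inhibitors block probe labeling so polarization falls and inhibition rises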
Target sequence (Q9Y570 whole entry, looked up): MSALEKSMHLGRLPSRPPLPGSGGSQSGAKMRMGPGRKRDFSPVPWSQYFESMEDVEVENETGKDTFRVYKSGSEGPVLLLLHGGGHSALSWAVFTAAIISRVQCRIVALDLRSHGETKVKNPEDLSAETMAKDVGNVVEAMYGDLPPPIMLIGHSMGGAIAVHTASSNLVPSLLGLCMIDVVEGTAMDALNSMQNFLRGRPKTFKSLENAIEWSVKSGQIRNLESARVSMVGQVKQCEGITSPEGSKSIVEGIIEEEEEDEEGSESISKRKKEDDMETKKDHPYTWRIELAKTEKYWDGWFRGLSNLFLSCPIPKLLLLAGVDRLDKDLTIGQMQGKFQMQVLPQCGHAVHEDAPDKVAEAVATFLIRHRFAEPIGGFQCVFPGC
PAD4 inh: inhibitors of human PAD4. hit rate 0.41% among 330,000. inhibition, % at 6.36 µM. recombinant PAD4, RCA probe fluorescence polarization;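 active = percent inhibition above a cutoff equal to the mean of all tested compounds plus 3 SD, cut at about 15% in these data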
LYPLA2 confirm: LYPLA2 (human) inhibition, confirmation counter-screen | shares compounds with LYPLA2 inh | recombinant LYPLA2, FP-Rh probe fluorescence polarization | inhibition, % at 5.9 µM | hit rate 72% among 1,100 | AID 2232;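 active = mean inhibition across replicates above the hit cutoff set in the primary screen, cut at about 26% in these data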;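 also: blocked labeling of the enzyme by serine hydrolase FP-Rh probe lowers polarization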
LYPLA2 gel ABPP: LYPLA2 (human) inhibition, late stage results; hit rate 30% among 150; shares compounds with LYPLA2 inh; AID 652029; inhibition, % at 20 µM; rhLYPLA2 in mouse brain proteome, gel ABPP FP-Rh;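 active = inhibition of LYPLA2 enzyme probe labeling above about 50%, limit read from the data; inactive = inhibition below that limit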;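 also: loss of FP-Rh probe labeling of the LYPLA2 gel band measured as band density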
A number is an active result; - = inactive; . = no result shown. Sampled rows, rich in hits. Any-hit rate of the full collection: about 1.8%.

SMILES	LYPLA1 inh	LYPLA2 inh	GSTO1 inh	Fam108B inh	PME-1 inh	PAD4 inh	LYPLA2 confirm	others
COc1ccc(N2CCN(C(=O)c3cc4c(s3)CCCCC4)CC2)cc1	-	62.1	.	.	-	-	61.7	LYPLA2 gel ABPP=-
N#C/C(=C\c1ccc(OCc2ccc(C(=O)O)cc2)cc1)C(=O)NCc1ccccc1	-	40	-	-	-	-	33
Cc1cccc(C)c1NC(=O)CN1C(=O)S/C(=C\c2cccn2C)C1=O	-	-	-	-	-	-	.
COc1cccc(/C=N/Nc2ncnc(Cl)c2N)c1O	-	-	-	-	-	-	.
O=C(NCc1cccc(OC(F)(F)F)c1)c1cccc2c1C(=O)c1ccc(-c3ccc(F)cc3OCc3ccccc3)cc1S2(=O)=O	.	.	.	.	.	-	.
COC(=O)c1cc(C(=O)Nc2cc(C)on2)cc([N+](=O)[O-])c1	-	-	-	-	-	-	.
CCc1ccc(C(=O)N2CCC(c3nc4ccccc4s3)CC2)cc1	-	48.8	-	-	-	-	38.6
Cc1[nH]c2ccccc2c1/C=N/Nc1ccc([N+](=O)[O-])cc1	-	-	-	-	-	-	.
Cc1cc(C(=O)CN2C(=O)NC(C)(c3ccccc3)C2=O)c(C)n1CC1CCCO1 (stereo unspecified)	-	-	-	-	-	-	.
COc1cccc(OCC(O)CN2CCN(CCN3C(=O)c4cccc5cccc(c45)C3=O)CC2)c1 (stereo unspecified)	-	32	-	-	-	-	34
O=C(CCCN1C(=O)c2cccc3cccc(c23)C1=O)N1CCN(c2ccccc2O)CC1	-	48.6	-	-	-	-	48.7
COc1cc(/C=N/NC(=O)Cc2ccccc2)ccc1Oc1ccc([N+](=O)[O-])cc1[N+](=O)[O-]	-	40.3	-	-	-	-	31.4
Cc1cc(C)c(C(=O)N2CCCC(N3CCN(c4cccc(C(F)(F)F)c4)CC3)C2)o1 (stereo unspecified)	-	52.0	-	-	-	-	50.5	LYPLA2 gel ABPP=-
COc1cccc(NS(=O)(=O)c2ccc3c(c2)CCCN3C(C)=O)c1	-	-	-	-	-	-	.
Cc1ccc(NC(=O)CSc2nc3[nH]ncc3c(=O)[nH]2)cc1Cl	-	-	-	-	-	-	.
O=C1c2c(O)cc(O)cc2O[C@H](c2ccc(O)c(O)c2)[C@@H]1O	-	29.4	-	-	-	-	39.4
Cc1cc(C)cc(C(=O)NC(=S)Nc2ccc(Cc3ccncc3)cc2)c1	-	34	-	-	-	-	41
CC1CCN(C(=O)CSc2nnc(CNC(=O)c3c(F)cccc3F)o2)CC1	-	-	-	-	-	-	.
COc1ccc(-n2nc(C(=O)NCC(=O)N3CCN(c4ccc(F)cc4)CC3)c3ccccc3c2=O)c(OC)c1	-	58	-	-	-	-	62	LYPLA2 gel ABPP=-
COc1ccccc1NC(=O)Cn1nc(C)n2cccc2c1=O	-	-	-	-	-	-	.
COc1ccc(COC(=O)C2CCN(S(=O)(=O)c3cccs3)CC2)cc1	-	-	-	-	-	-	.
CCOc1ccc(CC(=O)NCc2ccc3c(c2)cc(C)n3C)cc1	-	-	-	-	-	-	.
Oc1ccc2ccccc2c1/C=N/Nc1ccccc1	-	-	-	-	-	-	.
O=C(NCCCC1CCCC1)C1CCC(=O)N(Cc2ccc(Cl)cc2)C1 (stereo unspecified)	-	28	-	-	-	-	34
COc1ccc(Cl)cc1NC(=O)c1noc(C)c1[N+](=O)[O-]	-	28.2	-	-	-	-	35.9
SMILES	LYPLA1 inh	LYPLA2 inh	GSTO1 inh	Fam108B inh	PME-1 inh	PAD4 inh	LYPLA2 confirm	others
CCc1ccc(OCC(O)CN2CCC(CN3C(=O)c4cccc5cccc(c45)C3=O)CC2)cc1 (stereo unspecified)	-	29	-	-	-	-	29
CCOc1ccc(N2C(=O)CC(N3CCN(c4ccc(C(=O)c5ccncc5)cc4)CC3)C2=O)cc1 (stereo unspecified)	-	28.9	-	-	-	-	-
COc1ccc(CCn2c(C)cc(C(=O)COC(=O)c3cnccn3)c2C)cc1	-	43	-	-	-	-	41
COc1cccc(C2Nc3c(F)cc(Br)cc3C3C=CCC32)c1OC (stereo unspecified)	-	-	-	-	-	-	.
CC(=O)Oc1ccc(C(=O)Cc2ccc3ccccc3n2)c(O)c1C	-	-	-	-	-	-	.
NC(=O)c1cc([N+](=O)[O-])ccc1NCc1cccc([N+](=O)[O-])c1	-	29	-	-	-	-	29
Cc1ccc(C(=O)c2c3ccccc3[n+]([O-])n2CCC(=O)O)cc1	-	-	-	-	-	-	.
CCOC(=O)c1ccc(NC(=S)N2CCCC2c2ccc(OC)c(OC)c2)cc1 (stereo unspecified)	-	30.3	-	-	-	-	-
CC(C)CCN1C(=O)c2ccc(C(=O)NCc3ccco3)cc2C1=O	-	28	-	-	-	-	-
CCCCCCN1CC(=O)N2Cc3[nH]c4ccccc4c3C[C@H]2C1=O	-	58.4	-	-	-	-	57.7	LYPLA2 gel ABPP=-
CN(CC(=O)O/N=C(\N)c1ccc([N+](=O)[O-])cc1)S(=O)(=O)c1ccc2ccccc2c1	-	59	-	-	-	-	63	LYPLA2 gel ABPP=-
CCc1nc(N2CCN(C(C)=O)CC2)c2c3c(sc2n1)CC(C(C)(C)C)CC3 (stereo unspecified)	-	-	-	-	-	-	.
COC(=O)[C@H](C)NC(=O)c1cc2c(cn1)[nH]c1ccccc12	-	-	-	-	-	-	.
Cn1c(=O)c2c(ncn2CCC(=O)N/N=C/c2ccccc2)n(C)c1=O	-	-	-	-	-	-	.
O=C(COc1ccc2ccccc2c1)NCC(=O)N/N=C/c1ccco1	-	30	-	-	-	-	-
COc1cccc(-c2ccc(NC(=O)C3CCCN(Cc4cnc(N(C)C)s4)C3)cc2)c1 (stereo unspecified)	-	27.8	-	-	-	-	-
CCCCCCC1CCC(C(=O)Nn2c(C)nc3ccccc3c2=O)CC1 (stereo unspecified)	-	46	-	-	-	-	37
Cc1cc(=O)oc2cc(Oc3ccc([N+](=O)[O-])cc3[N+](=O)[O-])ccc12	-	37	-	-	-	-	41
COc1cc(CCC(=O)Nc2cc(C)cc(C)c2)cc(OC)c1OC	-	-	-	-	-	-	.
O=C(CN1C(=O)NC2(CCCC2)C1=O)Nc1ccc(Cl)cc1C(F)(F)F	-	-	-	-	-	-	.
Cc1nnsc1C(=O)N1CCCC(N2CCN(c3cccc(C(F)(F)F)c3)CC2)C1 (stereo unspecified)	-	55.0	-	-	-	-	56.0	LYPLA2 gel ABPP=-
COc1ccc(CCn2c(C)cc(C(=O)COC(=O)c3cnc(C)cn3)c2C)cc1	-	-	-	-	-	-	.
COc1ccc(N2CCN(C(=O)C3CCN(S(=O)(=O)c4cccs4)CC3)CC2)cc1	-	43	-	-	-	-	52	LYPLA2 gel ABPP=-
COc1ccc(-n2c3c(c(=O)[nH]c2=O)C(NS(=O)(=O)c2ccc(Cl)cc2)(C(F)(F)F)C(=O)N3)cc1 (stereo unspecified)	-	-	-	-	-	-	.
